From PubChem BioAssay
Rows were chosen to be rich in hits. Some 3.5% of all compounds tested hit in one or more screens of this group.
FBW7 act = activators of human E3 ligase FBW7 | Q969H0 | AlphaScreen FBW7–phospho-cyclin E peptide binding, activator screen | normalized activity (activation), % at 26.1 µM | actives 0.13% (n = 650,000) | AID 1259310; in the data active means normalized activity above about 1.9%;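 further: purified mutant Fbw7 with reduced substrate affinity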
MITF inh = blocks human microphthalmia-associated transcription factor. actives 0.91% (n = 650,000). O75030. inhibition, % at 2.6 µM. AlphaScreen MITF homodimerization, bead proximity signal; in the data active means inhibition above about 50%;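 further: 0% = vehicle wells with protein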
Target sequence (O75030 whole entry, looked up): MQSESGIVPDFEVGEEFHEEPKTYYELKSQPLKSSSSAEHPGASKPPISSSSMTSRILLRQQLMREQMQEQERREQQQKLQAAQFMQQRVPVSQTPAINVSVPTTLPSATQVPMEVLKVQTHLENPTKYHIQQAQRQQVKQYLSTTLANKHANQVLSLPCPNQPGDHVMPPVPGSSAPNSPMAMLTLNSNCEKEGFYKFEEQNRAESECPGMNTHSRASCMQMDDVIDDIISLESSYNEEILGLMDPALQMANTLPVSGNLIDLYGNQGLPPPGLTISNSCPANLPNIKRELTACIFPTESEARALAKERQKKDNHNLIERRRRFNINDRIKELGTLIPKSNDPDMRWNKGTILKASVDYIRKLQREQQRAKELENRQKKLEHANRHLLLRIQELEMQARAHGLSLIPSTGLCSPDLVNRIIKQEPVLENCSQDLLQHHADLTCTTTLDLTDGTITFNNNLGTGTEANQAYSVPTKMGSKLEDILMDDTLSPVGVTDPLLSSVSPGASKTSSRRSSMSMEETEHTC
GPR151 ag = activators of human GPR151 | Q8TDV0 | PathHunter beta-arrestin GPR151 cells, luminescence | activation, % at 11.2 µM | actives 1% (n = 650,000); in the data active means activation above about 4.9%;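 further: 0% = median of compound wells and 100% = cells with positive control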
TEAD-YAP block = TEAD-YAP interaction inhibition; HEK-TIYL cells, TEAD-Gal4/YAP UAS-luciferase luminescence; inhibition, % at 9.12 µM; actives 1.4% (n = 640,000); in the data active means inhibition above about 32%;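 further: 0% = median of test compound wells and 100% = reference inhibitor wells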
MITF inh conf = human MITF inhibition, confirmation; AID 1259372; shares compounds with MITF inh; AlphaScreen MITF homodimerization, biotin/His-MITF beads; inhibition, % at 2.6 µM; actives 16% (n = 4,700);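 active means inhibition above a cutoff derived from the DMSO control wells, cut at about 28% in these data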;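 further: 0% = MITF dimer wells with DMSO only; inhibitors lower the bead chemiluminescence by keeping MITF from dimerizing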
AS interf DR = optically interferes with AlphaScreen signal in dose response; AlphaScreen optical interference counterscreen, cell-free; AID 1259373; IC50, µM; shares compounds with MITF inh; actives 6% (n = 480); call rule not given here
AS interf ctr = counter-screen: compounds optically interfering with AlphaScreen; actives 7.6% (n = 4,700); inhibition, % at 2.6 µM; shares compounds with MITF inh; LysRS AlphaScreen counterscreen, signal interference, triplicate;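 active means inhibition above a cutoff derived from the DMSO control wells, cut at about 30% in these data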
* = called active by the depositor; / = not tested or not shown.

SMILES | FBW7 act | MITF inh | GPR151 ag | TEAD-YAP block | MITF inh conf | AS interf ctr | others
CN(C)c1c([N+](=O)[O-])cc([N+](=O)[O-])c2cccnc12 | -1 | 54* | 1 | 7 | 19 | 68*
CCOC(=O)c1sc2nc(SCc3c(F)cccc3F)n(Cc3ccco3)c(=O)c2c1C | 0 | -3 | 0 | 2 | / | /
COc1cccc(CN2CCN(C3CCC(C)CC3)CC2)c1OC (stereo unspecified) | 0 | 70* | -1 | -12 | 17 | -3
CCOc1ccccc1CN1CCC(N2CCOCC2)CC1 | 0 | 50 | -1 | -6 | / | /
COc1ccc(C(CNCC(O)COCC2=CCC3CC2C3(C)C)N(C)C)cc1 (stereo unspecified) | 0 | 73* | -3 | 4 | 26 | 31*
CN(C)CCOc1ccc2ccccc2c1 | 0 | 76* | 0 | 0 | -17 | -3
COc1ccc(Cl)cc1NC(=O)CN(C)S(=O)(=O)c1ccc(Br)cc1 | 0 | 10 | 0 | 1 | / | /
CCOc1cccc(OCCCCN2CCN(C)CC2)c1 | 0 | 71* | -2 | 2 | 13 | 14
COc1ccc(N(CC(=O)Nc2cccc(Cl)c2C)S(C)(=O)=O)cc1OC | 0 | 15 | 0 | -7 | / | /
O=C(OC1CCOC1=O)c1cc(-c2ccco2)nc2ccccc12 (stereo unspecified) | 0 | 75* | 0 | -11 | 76* | 3 | AS interf DR=>7.2
Cc1cccc(NC(=O)C(C)N2Cc3ccccc3C2=O)n1 (stereo unspecified) | 0 | 5 | 2 | 5 | / | /
COc1cc(OC)cc(C(=O)N2CCN(Cc3ccco3)CC2)c1 | 0 | 59* | -2 | 2 | 3 | 16
COc1cccc(-c2ccc(NCC(C)(C)C)nc2)c1 | 0 | -3 | 0 | -97 | / | /
Fc1ccccc1CN1CCN(c2ccccn2)CC1 | 0 | 4 | -1 | -13 | / | /
Cc1cccc(NCc2ccccc2O)c1C | 0 | 22 | 1 | -2 | / | /
CCC[C@@H]1NC(=O)[C@H]2CN(C(=O)NC3CCCCC3)CCN2C1=O | 0 | 77* | 1 | 5 | 71* | -10 | AS interf DR=>6.5
c1ccc(CNc2ncnc3c2cnn3-c2ccccc2)cc1 | 0 | 14 | 0 | 12 | / | /
O=C(C1CCCN1S(=O)(=O)c1cccc2cccnc12)N1CCc2ccccc21 (stereo unspecified) | 0 | 73* | 1 | 8 | -18 | -4
O=C(CSc1nc2ccccc2[nH]1)Nc1ccc(Cl)cc1 | 1 | 14 | 0 | -9 | / | /
COc1ccccc1CNc1nc(CN2CCN(C(C)=O)CC2)nc2c(C)cccc12 | 0 | -7 | -1 | 0 | / | /
Cc1ccc(/C=C(\C#N)C(=O)Nc2cccc(Cl)c2Cl)o1 | 0 | 8 | 0 | -2 | / | /
NC(=O)c1nn(-c2ccccc2)nc1/C=C\C(=O)O | 1 | 20 | -1 | -8 | / | /
O=C(CN1CCC(NC(=O)c2ccco2)CC1)Nc1ccccc1F | 0 | -3 | 1 | 1 | / | /
Fc1ccccc1CN1CCN(CCCc2ccccc2)CC1 | 0 | 73* | -2 | 4 | 8 | 3
COc1ccc(C(=O)Nc2cc(C(N)=O)ccc2OC)cc1 | 0 | -9 | 0 | 1 | / | /
SMILES | FBW7 act | MITF inh | GPR151 ag | TEAD-YAP block | MITF inh conf | AS interf ctr | others
COc1cccc(CN2CCN(Cc3ccco3)[C@@H](C)C2)c1 | 0 | 3 | -1 | 2 | / | /
O=C(c1ccco1)N1CCN(Cc2ccccc2[N+](=O)[O-])CC1 | 1 | 76* | -1 | -12 | -3 | -1
CCc1ccc(OCCCCCn2ccnc2)cc1 | 0 | 53* | 0 | 6 | -5 | -2
CCOc1ccc(CN2CCN(Cc3cccc(OC)c3OC)CC2)cc1 | 1 | 79* | -1 | -3 | -3 | 3
COc1ccccc1CN1CCN(Cc2ccccc2C(F)(F)F)CC1 | 0 | 70* | -2 | 9 | -7 | 1
O=C(NCc1ccccc1)NC1(C(=O)N2CCCC2)CCCCC1 | -1 | 68* | -1 | -1 | 9 | 32*
COc1ccccc1/C=N/NC(=O)Cc1ccc(C(F)(F)F)cc1[N+](=O)[O-] | 0 | -11 | 1 | 6 | / | /
CCN(CC)c1nc(C)nc2sc(C(=O)Nc3ccc(Oc4ccccc4)cc3)c(C)c12 | 0 | -12 | 0 | -11 | / | /
COc1ccc(CN2CCN(C3CCCCC3)CC2)c(OC)c1OC | 0 | 76* | 1 | 8 | -4 | 2
Cc1ccccc1-n1ncc2c(NCc3ccc(F)cc3)ncnc21 | 0 | 1 | 0 | -4 | / | /
